Reference: PubChem BioAssay (EPA / NIEHS)
Records with an inconclusive call do not appear. Active and inactive are the calls of the source. Rule for the calls: active = hit-call score of the fitted dose curve at least 0.9, where 1 is the maximum; inconclusive = response in the unintended direction; inactive = score below 0.9.

Experiment: ATG_GAL4_TRANS: Attagene TRANS-FACTORIAL HepG2 Assay for GAL4 (Internal Marker) (AID 2282976)
Details: HepG2 Attagene TRANS GAL4 internal marker reporter
Method: ATG_TRANS is a cell-based, multiplexed-readout assay that uses HepG2, a human liver cell line, with measurements taken at 24 hours after chemical dosing in a 24-well plate.ATG_GAL4_TRANS is one of 30 assay component(s) measured or calculated from the ATG_TRANS assay. It is designed to make measurements of mRNA induction, a form of inducible reporter, as detected with fluorescence intensity signals by Reverse transcription polymerase chain reaction (RT-PCR) and Capillary electrophoresis technology.Data from the assay component ATG_GAL4_TRANS was analyzed into 1 assay endpoint. This assay endpoint, ATG_GAL4_TRANS, was analyzed in the positive analysis fitting direction relative to DMSO as the negative control and baseline of activity. Using a type of inducible reporter, measures of mRNA for gain-of-signal activity can be used to understand the background control at the transcription factor-level as they relate to the gene . Furthermore, this assay endpoint can be referred to as a secondary readout, because this assay has produced multiple assay endpoints where this one serves a background control function. To generalize the intended target to other relatable targets, this assay endpoint is annotated to the background measurement intended target family, where the subfamily is baseline control.
Human liver HepG2 cells are transiently transfected with multiple reporter transcription units (MRTUs) in 6-well plates using FuGene 6 reagent (Roche; 3 ml FuGene/1 mg DNA). The MRTU constructs are regulated by a cis-regulating element (promoter). […] A major difference between the CIS and TRANS system is that in CIS activities of endogenous TFs are measured, whereas the TRANS assay evaluates changes in activities of exogenous, chimeric NR-Gal4 proteins. […] At the end of 24 hour incubation, total RNA was isolated using TriZol reagent (Invitrogen). The isolated RNA is then reverse-transcribed using oligo(dT) primer and Mo-MLV reverse transcriptase (Invitrogen) with DNAse I (Ambion) treatment for 30 min. The one-tenth of the produced cDNA was amplified by PCR using Taq DNA polymerase (Invitrogen) and two reporter sequence-specific primers. The PCR products were fluorescently labeled by primer extension with 6-arboxyfluorescein (6-FAM) 5'-labeled reporter sequence-specific primer (2 min at 95 C, 20 s at 68 C and 10 min at 72 C) and these products were digested with 5U of HpaI (New England Biolabs) for 2h at 37 C. The fragments were purified using Qiaquick PCR columns (Qiagen), analyzed on an ABI 3130xL genetic analyzer (Applied Biosystems) with peak positions identified by using a set of X-rhodamine (ROX)-labeled MapMarker1000 molecular weight standards (BioVentures). The raw capillary electrophoresis data was processed using Attagraph software (Attagene).

Row | Compound | outcome
1 | CC(=O)OC(C)(C)C1CC=C(C)CC1 (stereo not given) | inactive
2 | CCOC(=O)CC1(C)OCC(C)O1 (stereo not given) | inactive
3 | CC(=O)N(C)C | inactive
4 | CCCOC(=O)CC | inactive
5 | CC(C)=CCCC(C)=CC(=O)O | inactive
6 | C=CCCCCCCCCC(=O)OCC | inactive
7 | CCCCCCCCCCOC(=O)c1ccccc1C(=O)OCCCCCCCC | inactive
8 | CC1=CC(O)CC(C)(C)C1 (stereo not given) | inactive
9 | CCCCC(CC)COCCO (stereo not given) | inactive
10 | CCCCCCCC1CCCC1=O (stereo not given) | inactive
11 | Nc1ccc(O)c(N)c1 | inactive
12 | CCOC(=O)CCCCCCCCC(=O)OCC | inactive
13 | NC(N)=S | inactive
14 | O=C(C=Cc1ccccc1)OCCCc1ccccc1 | inactive
15 | S=c1[nH][nH]c(=S)s1 | inactive
16 | CC(C)(O)C(=O)c1ccc(OCCO)cc1 | inactive
17 | NNC(=O)OCc1ccccc1 | inactive
18 | ClCCOCCOCCCl | inactive
19 | CC/C=C\CCOC(C)OCC (stereo not given) | inactive
20 | CC(C)=CC(=O)O | inactive

Row | Compound | outcome
21 | NC(=O)c1cccnc1 | inactive
22 | COc1ccccc1NC(=O)CC(C)=O | inactive
23 | CCCCCCCCSCc1cc(C)c(O)c(CSCCCCCCCC)c1 | inactive
24 | CCC(C)(C)C1CCC(=O)CC1 | inactive
25 | COC(=O)c1cccc(C(=O)OC)c1 | inactive
26 | C=CC(C)(CCC=C(C)C)OC(=O)CC (stereo not given) | inactive
27 | CC(=N[Si](C)(C)C)O[Si](C)(C)C | inactive
28 | C=C(C)C(=O)OCCN(C)C | inactive
29 | CC(=O)c1ccc(C)cc1 | inactive
30 | CC1COC(=O)O1 (stereo not given) | inactive
31 | CCCCOCCOCCOCCO | inactive
32 | NC(=O)c1cnccn1 | inactive
33 | CCCCCCCCCO | inactive
34 | CC(=O)CCc1ccc(O)cc1 | inactive
35 | CC1(C)[C@H](C=C(Cl)Cl)[C@H]1C(=O)OCc1cccc(Oc2ccccc2)c1 | inactive
36 | CC(C)Cc1ccc(C(C)C(=O)O)cc1 (stereo not given) | inactive
37 | CC(=O)c1ccc(O)cc1 | inactive
38 | CC12CCC(C1)C(C)(C)C2O (stereo not given) | inactive
39 | CC(C)CCOC(=O)CC(C)C | inactive
40 | CCCCCCC(C)O (stereo not given) | inactive
